# Assay results as given in PubChem BioAssay AID1376 (SRMLSC, 2008).
# Screen size: about 220,000 compounds; about 530 (0.24%) were called active. The list comes from a sample in which actives are over-represented; it also holds similar structures and randomly drawn compounds. Entries with a potency or affinity are not part of this list. A number with no mark means an inactive call. Cut-off read from the data, not from the text of the source: active = inhibition above about 13%; inconclusive = no clear call, values can overlap the other calls; inactive = below that.
# Molecular target: Bifunctional protein GlmU (Mycobacterium tuberculosis (strain ATCC 25618 / H37Rv)) (UniProt P9WMN3)
# Assay: inhibition of mycobacterial GlmU enzyme – biochemical, glucosamine-1-phosphate acetyltransferase (AID 1376);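 note: 0% = complete reaction with vehicle and 100% = reaction without substrate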
# Conditions: M. tuberculosis GlmU acetyltransferase enzyme assay; stronger effect = higher value;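 tested at 30 µM in the primary screen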
# Bifunctional protein GlmU (Mycobacterium tuberculosis (strain ATCC 25618 / H37Rv)), sequence (P9WMN3 whole entry, looked up): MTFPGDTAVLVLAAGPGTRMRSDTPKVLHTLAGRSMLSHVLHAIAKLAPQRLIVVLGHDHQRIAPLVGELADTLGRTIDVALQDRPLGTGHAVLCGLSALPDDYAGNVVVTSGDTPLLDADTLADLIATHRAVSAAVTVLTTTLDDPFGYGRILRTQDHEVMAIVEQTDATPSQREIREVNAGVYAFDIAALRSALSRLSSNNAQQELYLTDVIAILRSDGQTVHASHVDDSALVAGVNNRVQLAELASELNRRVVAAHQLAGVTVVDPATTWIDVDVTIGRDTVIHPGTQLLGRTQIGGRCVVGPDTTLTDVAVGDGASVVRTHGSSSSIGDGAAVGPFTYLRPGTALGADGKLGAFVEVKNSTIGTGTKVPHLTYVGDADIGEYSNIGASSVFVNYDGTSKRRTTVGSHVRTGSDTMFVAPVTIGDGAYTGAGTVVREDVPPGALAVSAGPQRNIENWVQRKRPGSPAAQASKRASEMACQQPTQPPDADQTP
row,SMILES,inhibition
1,O=C(C(=S)N1CCOCC1)c1c[nH]c2ccccc12,-1.14%
2,COc1cc(NC(=O)CCCSc2nc(-c3ccco3)cc(C(F)(F)F)n2)cc(OC)c1OC,-3.07%
3,Clc1ccc(Cn2cnc3ccccc32)cc1,-0.58%
4,Cc1c(C(=O)O)cccc1-c1ccc(/C=C2/NC(=O)N(c3ccccc3)C2=O)o1,-0.48%
5,Cc1ccc(CCNC(=O)CCS(=O)(=O)c2ccc(Br)cc2)cc1,-0.29%
6,NC(=O)Nc1cccc2ccccc12,14.6% (active)
7,OCCN1CCN(C(c2cccs2)c2ccc3cccnc3c2O)CC1 (stereo not drawn),17.8% (active)
8,COc1ccc(-c2ccc(-c3noc(-c4cccc(OC)c4)n3)c(OC)n2)cc1,14% (active)
9,O=C(O)c1cccc(N2C(=O)/C(=C/c3ccc(SCc4ccc(Cl)cc4)o3)SC2=S)c1,33.7% (active)
10,O=c1cc(-c2ccc(O)cc2)oc2ccc(O)cc12,-0.88%
11,Cc1cccc(NC(=O)CN2C(=O)S/C(=C\c3ccc(-c4cccc(C(=O)O)c4C)o3)C2=O)c1,5.54%
12,Cc1nnsc1C(=O)Nc1ccc(Cl)cc1,5.53%
13,C/C(=N\N1CCN(C)CC1)c1ccc(Cl)c(Cl)c1,-1.93%
14,Cc1ccc(S(=O)(=O)N(C)C)cc1NC(=S)NC(=O)C12CC3CC(CC(C3)C1)C2,-3.56%
15,O=C(Cn1cnc2ccccc2c1=O)N1CCN(c2ccccc2)CC1,5.67%
16,Cc1ccccc1NC(=O)CS(=O)(=O)c1cn(CC(=O)N2CCOCC2)c2ccccc12,-2.25%
17,COc1cccc(NC2=NC3(CCCCC3)N=C(N)N2)c1,0.3%
18,O=C1CC(N(O)c2ccccc2)C(=O)N1Cc1ccccc1 (stereo not drawn),8.24%
19,CC(=O)c1c(C)[nH]c(C(=O)COC(=O)CCCOc2ccccc2)c1C,7.27%
20,O=C1N/C(=C/c2cccn2-c2ccccc2)C(=O)N1Cc1ccc(F)cc1,1.54%
21,CCOC(=O)COc1cnc2ccccc2n1,1.75%
22,Cc1cc([N+](=O)[O-])ccc1N=Nc1c(N)[nH]n(-c2ccccc2)c1=O,-3.05%
23,O=C(CSc1ccc(-c2ccccn2)nn1)NC1CCCCC1,-1.08%
24,COc1cc(CNCc2c[nH]c3ccccc23)cc(OC)c1,0.77%

row,SMILES,inhibition
1,O=C1OC(c2cccs2)=N/C1=C\c1ccc(-c2ccccc2Cl)o1,7.66%
2,CC(Sc1ncc(C(F)(F)F)cc1Cl)C(=O)NC(N)=O (stereo not drawn),-5.25%
3,O=C1C2C3C=CC(CC3)C2C(=O)N1/N=C/c1c(O)ccc2ccccc12 (stereo not drawn),-1.22%
4,CC(C)CCNC(=O)CCCOc1cc(=O)n(C)c2ccccc12,4.37%
5,CN1CCN(CC(=O)Nc2sc3c(c2C#N)CCC(C(C)(C)C)C3)CC1 (stereo not drawn),2.19%
6,COC(=O)c1ccc(S(=O)(=O)N2CCN(C)CC2)n1C,-8.72%
7,O=C(NC12CC3CC(CC(C3)C1)C2)c1cncc(O)c1,14.9% (active)
8,Cc1oc2cc(O)ccc2c(=O)c1-c1cnn(-c2ccccc2)c1,1.72%
9,Cc1cccc(NC(=O)c2ccc(COc3ccc4ccccc4c3)o2)n1,-0.95%
10,COc1ccc2cc(-c3[nH]ncc3CN3CCCCO3)ccc2c1,-2.52%
11,CCN(CC)CCC/C(=N\O)C(O)(c1ccccc1)c1ccccc1,-1.2%
12,C[C@@H]1Cc2c(O)c(O)cc(O)c2C(=O)O1,-2.99%
13,Cc1ccc(C(=O)NCC(=O)OCC(=O)c2ccc(C)c([N+](=O)[O-])c2)cc1,-3.78%
14,CNc1nc(C)nc(-n2nc(C)cc2C)n1,13.6% (active)
15,O=C(Nc1ccc2nc(-c3ccco3)c(-c3ccco3)nc2c1)N1CCN(c2ccccn2)CC1,12.6%
16,CC1(C)NC(=O)N(CCOCCOc2c(Cl)cc(Cl)cc2Cl)C1=O,2.47%
17,CCOC(=O)C1=C(C)N=C2SC(C)C(=O)N2C1c1ccc(OC(C)=O)c(OC)c1 (stereo not drawn),5.74%
18,O=c1c(C(c2c(O)nc3n(c2=O)CCS3)c2cccc3ccccc23)c(O)nc2n1CCS2,15.3% (active)
19,O=C(Nc1ccccc1)c1ccc2snnc2c1,-0.53%
20,Cc1cccc(Sc2c([N+](=O)[O-])ncn2C)c1,4.72%
21,O=C1N=c2ccccc2=C1c1sc(Nc2ccc(O)cc2)nc1O,6.45%
22,Cc1ccc(-c2csc3ncnc(OCC(=O)NC(=O)NCc4ccco4)c23)cc1,2.74%
23,CCc1ccccc1NC(=O)c1ccc(CN2CCC(Cc3ccccc3)CC2)cc1,3.49%
24,O=c1[nH]c(=S)[nH]c(O)c1C(c1ccccn1)c1c(O)[nH]c(=S)[nH]c1=O,9.35%
